Test results as given in PubChem BioAssay AID1159580 (chemical genetic matrix, 2015).
About 2,000 (36%) of roughly 5,500 compounds were called active. Inconclusive results (about 18%) are left out. No stated cut-off is given here; in the data, active means normalized growth mostly below about 0.91 (no sharp cut-off); inconclusive means no clear call, values can overlap the other calls; inactive means mostly above about 0.92. The list shows a part of the results.

Test: chemical genetic growth profiling, strain panel (AID 1159580);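 further: tested at 20 µM; growth read once vehicle control cultures reached saturation at 30 °C; 1 = growth at the plate median or of vehicle wells; lower values mean less growth of the strain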
Conditions: S. cerevisiae deletion strains, growth OD

Measured: normalized growth

Cc1ccc(NC(=S)NNC(C)(C)C)cc1
inactive: locus YAL013W, strain DEP1, active compounds read low 0.991 | locus YBR229C, strain ROT2, active compounds read low 0.963 | locus YCL061C, strain MRC1, active compounds read low 0.972 | locus YDL101C, strain DUN1, active compounds read low 0.971 | locus YDR150W, strain NUM1, active compounds read low 0.898 | locus YGR078C, strain PAC10, active compounds read low 0.997 | locus YHR030C, strain SLT2, active compounds read low 0.721 | locus YHR087W, strain rtc3, active compounds read low 1.01 | locus YJR043C, strain POL32, active compounds read low 0.99 | locus YJR075W, strain HOC1, active compounds read low 1.06 | locus YLR058C, strain SHM2 (second series), active compounds read low 1 | locus YMR219W, strain ESC1, active compounds read low 1.01 | locus YMR263W, strain SAP30, active compounds read low 1.03 | locus YNL128W, strain TEP1, active compounds read low 0.94 | locus YNL153C, strain GIM3, active compounds read low 0.955 | locus YNL322C, strain KRE1, active compounds read low 1.02 | locus YPL055C, strain LGE1, active compounds read low 0.894 | locus YPL241C, strain CIN2, active compounds read low 0.913
active: locus YEL061C, strain CIN8, active compounds read low 0.838 | locus YLR039C, strain RIC1, active compounds read low 0.654 | locus YLR085C, strain ARP6, active compounds read low 0.488 | locus YLR262C, strain YPT6, active compounds read low 0.795 | locus YML094W, strain GIM5, active compounds read low 0.827 | locus YNL298W, strain CLA4 (second series), active compounds read low 0.675 | locus YNR030W, strain Alg12, active compounds read low 0.787 | locus YOL006C, strain TOP1, active compounds read low 0.193 | locus YPR135W, strain CTF4, active compounds read low 0.646
